# Bioassay records as filed in PubChem.
# PAFAH1B3 FP inh = PAFAH1B3 enzyme inhibitors, primary screen, biochemical, fluorescence polarization, human; Platelet-activating factor acetylhydrolase IB subunit alpha1 (Homo sapiens), Q15102; actives 0.28% (n = 340,000); recombinant PAFAH1B3, FP-rhodamine probe; inhibition, % at 3.39 µM;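 active = inhibition above the screen-wide average of all tested compounds plus 3 SD, cut at about 25% in these data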;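 note: 0% = enzyme with DMSO only and 100% = wells lacking PAFAH1B3 protein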
# Target sequence (Q15102 whole entry, looked up): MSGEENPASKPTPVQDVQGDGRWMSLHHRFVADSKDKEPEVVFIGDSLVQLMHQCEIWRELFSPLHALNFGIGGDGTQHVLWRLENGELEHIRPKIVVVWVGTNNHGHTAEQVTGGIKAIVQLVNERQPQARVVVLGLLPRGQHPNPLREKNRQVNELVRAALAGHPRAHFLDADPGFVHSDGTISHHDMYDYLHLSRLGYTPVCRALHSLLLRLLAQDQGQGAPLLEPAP
# PAFAH2 inh = PAFAH2 enzyme inhibitors, primary screen, biochemical, fluorescence polarization, human | actives 0.99% (n = 340,000) | inhibition, % at 3.39 µM | AID 492956, 2010 | Platelet-activating factor acetylhydrolase 2, cytoplasmic (Homo sapiens), Q99487 | recombinant PAFAH2, FP-rhodamine activity probe;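 active = inhibition above the mean over all tested compounds plus 3 SD, cut at about 30% in these data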;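 note: inhibitors block probe labeling of enzyme so polarization drops; 0% = enzyme with DMSO and 100% = wells lacking PAFAH2 protein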
# EBNA-1 inh = EBNA-1 DNA-binding inhibitors, primary screen, biochemical, fluorescence polarization; inhibition, % at 14.8 µM; actives 0.34% (n = 300,000); AID 1950, 2009; in the data active = inhibition above about 28%
# ZTA counter = blocks Epstein-Barr virus ZTA, an EBNA-1 counter-screen; AID 2234; actives 0.15% (n = 320,000); P03206; ZTA-DNA binding, fluorescence polarization; inhibition, % at 11 µM; in the data active = inhibition above about 33%
# PAFAH1B2 FP inh = PAFAH1B2 enzyme inhibitors, primary screen, biochemical, fluorescence polarization, human; recombinant PAFAH1B2, FP-rhodamine activity probe; actives 1.2% (n = 340,000); Platelet-activating factor acetylhydrolase IB subunit alpha2 (Homo sapiens), P68402; inhibition, % at 3.39 µM;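 active = inhibition above the mean of all tested compounds plus 3 SD, cut at about 24% in these data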;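 note: 0% = enzyme with DMSO and 100% = wells lacking PAFAH1B2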
# Target sequence (P68402 whole entry, looked up): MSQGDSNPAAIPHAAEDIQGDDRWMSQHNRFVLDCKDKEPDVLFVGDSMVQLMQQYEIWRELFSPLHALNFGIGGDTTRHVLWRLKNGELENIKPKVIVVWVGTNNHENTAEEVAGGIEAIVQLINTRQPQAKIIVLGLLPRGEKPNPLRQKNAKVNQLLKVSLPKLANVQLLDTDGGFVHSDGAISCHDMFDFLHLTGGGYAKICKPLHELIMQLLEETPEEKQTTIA
# pPAFAH inh = pPAFAH enzyme inhibitors, primary screen, biochemical, fluorescence polarization, human; actives 1.5% (n = 330,000); inhibition, % at 3.39 µM; recombinant pPAFAH, FP-rhodamine probe fluorescence polarization;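 active = inhibition above the mean inhibition across the screen plus 3 SD, cut at about 25% in these data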;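 note: inhibitors block binding of the rhodamine activity-based probe so polarization drops; 0% = enzyme with DMSO and 100% = wells lacking pPAFAH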
# * marks the source's active call; other numbers are inactive results; nt = not tested or not shown; + = active, no number. This is a sample that favours compounds with a hit; in the whole collection about 2.9% have one here.
SMILES,PAFAH1B3 FP inh,PAFAH2 inh,EBNA-1 inh,ZTA counter,PAFAH1B2 FP inh,pPAFAH inh
CC(=O)c1ccc(Nc2nc3ccccc3nc2NS(=O)(=O)c2cccs2)cc1,5,18,-6,13,1,27*
CC(C)CNC(=O)CCc1nc(-c2ccccc2)no1,4,4,6,-8,2,2
COc1ccc(OC)c(C(=O)C(=O)c2cc(OC)ccc2OC)c1,1,-5,nt,nt,3,nt
Cn1cnnc1Sc1ccc(/C=C(\CCC(=O)O)c2nc3ccccc3s2)cc1[N+](=O)[O-],3,-3,8,25,26*,7
O=C(C(c1ccccc1)c1ccccc1)N1CCN(Cc2ccc(Br)cc2)CC1,4,-4,-2,-12,24*,-1
COc1ccc(C(NC(=O)/C=C/c2ccco2)c2ccc(OC)cc2)cc1,0,4,4,3,0,27*
O=C1CCCN1C(=O)CSc1nnnn1-c1cccc(F)c1,13,28,nt,nt,10,-1
CCCCN1C(=O)NC(c2ccc(OC)cc2)C(C(=O)OCc2ccccc2)=C1C (configuration not stated),6,-1,-3,-2,-3,8
N#Cc1c(NC(=O)CSc2nnc(-c3ccco3)n2-c2ccccc2)sc2c1CCC2,2,8,10,21,3,13
COc1ccc(-c2cc(-c3nnc(COC(=O)CC4CC5CCC4C5)o3)c3ccccc3n2)cc1OC (configuration not stated),-8,-17,-8,-3,4,-4
CC(=O)N1c2ccc(S(=O)(=O)N(C)CC(=O)NCc3ccc(C)cc3)cc2CC1C (configuration not stated),-2,2,-15,-9,-7,-1
NS(=O)(=O)c1cnccc1NCCc1ccccc1,nt,nt,12,0,nt,-1
CCC(CO)Oc1cc(NCc2ccc(Cl)cc2)c2ncn(C(C)C)c2c1 (configuration not stated),7,6,nt,nt,28*,8
CCN1C(=O)N(C)C2(c3ccccc3)N(C)C(=O)N(C)C12c1ccccc1 (configuration not stated),2,5,0,6,38*,-3
COc1ccccc1N1CCN(C(=O)c2ccc3c(c2)NC(=O)C(CSCc2ccccc2C)N3)CC1 (configuration not stated),nt,nt,4,12,nt,25*
O=C(CN1CCN(S(=O)(=O)c2ccc(Br)cc2)CC1)Nc1ccc(F)cc1,1,6,-13,-1,28*,-2
Cc1cc(NS(=O)(=O)c2ccc(NC(=O)CSc3nc4ncccc4[nH]3)cc2)nc(C)n1,12,2,-4,0,0,2
CN1/C(=C\C(=O)COC(=O)c2ccccc2O)C(C)(C)c2ccccc21,-1,-2,-2,2,0,6
O=C(COC(=O)c1ccc([N+](=O)[O-])s1)Nc1ccc(F)cc1,34*,52*,nt,11,10,12
O=C(COC(=O)c1cccc(S(=O)(=O)NCc2ccccc2)c1)NC1CC1,13,27,nt,nt,14,27*
N#Cc1cccnc1N1CCC(C(N)=O)CC1,2,-2,2,3,1,4
CN(Cc1ccccc1)C(=O)CN1CCN(S(=O)(=O)c2ccc(Cl)c(Cl)c2)CC1,6,0,nt,8,30*,1
CC(C)(C)c1nc2scc(-c3ccc(Br)cc3)c2c(=O)o1,11,5,-1,-5,0,1
CCCN1CCN(CCNC(=O)Nc2cc(C)ccc2C)CC1,8,3,-4,-23,0,-1
COc1cc(O)c2c(c1)OC(C)(C)CC2=O,5,2,-2,7,5,9
SMILES,PAFAH1B3 FP inh,PAFAH2 inh,EBNA-1 inh,ZTA counter,PAFAH1B2 FP inh,pPAFAH inh
COc1ccccc1CC(=O)O/N=C(\N)Cc1cccc2ccccc12,-4,34*,11,7,3,-1
COc1ccc([C@@H]2CC=C(C(=O)O)[C@H](c3ccccc3F)N2S(=O)(=O)c2ccccc2C)cc1,14,4,8,0,11,5
CCCC(=O)N(c1ccc2oc(=O)sc2c1)S(=O)(=O)c1cccs1,14,35*,-5,-14,6,10
Cc1nc(-c2cccc(S(=O)(=O)N3CCOCC3)c2)cs1,4,0,7,6,6,2
Cc1cccc(N2CSC3=C(C#N)C(c4ccc(C)o4)CC(=O)N3C2)c1 (configuration not stated),nt,nt,2,13,nt,47*
Cc1ccc2c(c1)C1C=CCC1C(C(=O)NCCCN1CCOCC1)N2 (configuration not stated),17,4,-7,-3,1,16
Cc1[nH]nc(-c2ccc(O)cc2O)c1Oc1ccccc1,5,1,-2,7,27*,2
CCN(C(=O)CSc1cc(C)c2ccc(OC)cc2n1)C1CCS(=O)(=O)C1 (configuration not stated),4,-1,-5,5,1,-7
CC(C)(C)NC(=O)NC(=O)CSc1ccc(S(=O)(=O)N2CCCCC2)cn1,2,9,nt,15,27*,0
CC1CCCCC1NC(=O)COC(=O)c1c2c(nc3ccccc13)/C(=C/c1ccco1)CC2 (configuration not stated),13,27,10,-10,6,31*
CC(=O)NCc1ccc(C(=O)COC(=O)COc2ccc(Cl)c(C)c2)s1,6,4,nt,nt,5,27*
O=C1C(C2=C(O)c3ccccc3C2=O)=Nc2ccccc21,55*,53*,8,-2,20,26*
N#Cc1cccc(C(=O)OCC(=O)NCc2ccco2)c1,7,13,-7,-11,0,-8
CC1CCN(S(=O)(=O)c2ccc(N/N=C(/C#N)C(N)=O)cc2)CC1,3,8,6,2,40*,3
O=C(COC(=O)C12CC3CC(CC(Br)(C3)C1)C2)Nc1c(F)cccc1F,14,11,nt,nt,35*,-5
CCCOc1cc(NCc2ccccc2)c2ncn(C(C)C)c2c1,-6,9,nt,-3,4,25*
